Screening results from PubChem.
TDP1 cell noCPT: qHTS for Inhibitors of human tyrosyl-DNA phosphodiesterase 1 (TDP1): qHTS in cells in absence of CPT | DT40 Tdp1-/- hTDP1 cells, no CPT, ATP luminescence, 48 h | Potency, µM (series often up to 46.2 µM), inactives show top-dose activity change, negative = growth inhibition, hits mostly inhibitors | 15% of 420,000 active | AID 686978, 2013; further: potency means the concentration at half of the fitted maximal effect; nearly all actives have a fitted effect of over 55% in size
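Readout: luminescence from CellTiter-Glo after 30 min in the dark at RT. Cells: DT40 Tdp1-/- with stable hTDP1, 400/well. Exposure: compounds alone, ≥48 hr, 37 °C.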
HT1080 IDH1KD tx: HT-1080 IDH1 knockdown cell toxicity (counter line); HT-1080 IDH1 knockdown viability, ATP luminescence, 48 h; Potency, µM (doses to about 46.1 µM), inactives show at the top dose activity, negative = toxicity, usual class: cytotoxic; 2% of 360,000 active;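 further: potency means the concentration at half of the fitted maximal effect; 0% = DMSO wells and -100% = cell-free medium wells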
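HT-1080-IDH1KD cells (IDH1 knocked down), 750/well in RPMI with 5% FBS, treated with compound 48 h at 37 degrees C. Viability by CellTiter-Glo luminescence, normalised to DMSO and no-cell wells; concentration-response curves classed.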
TDP1 cell CPT: DT40-hTDP1 cell growth loss with CPT; chicken DT40 Tdp1-/-;hTDP1 cells + 20 nM CPT, ATP luminescence, 48 h; Potency, µM (highest dose often 46.2 µM), inactives show top-dose activity change, negative = growth inhibition, usual class: inhibitors; 12% of 420,000 active; further: potency means the concentration at half of the fitted maximal effect; nearly all actives have a fitted effect of over 55% in size
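Cell growth measured by CellTiter-Glo luminescence after a minimum 48 h, 37 C compound exposure with 20 nM CPT in Tdp1-knockout DT40 cells stably expressing hTDP1, seeded 400/well; qHTS titration format.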
HT1080NT lethal: kills 2HG-producing HT-1080-NT fibrosarcoma cells; AID 686970; Potency, µM (titrated, usually from 46.1 µM), without a hit: top-dose activity, negative = less viability, most hits filed as cytotoxic; 1.6% of 360,000 active; HT-1080-NT fibrosarcoma viability, CellTiter-Glo ATP luminescence, 48 h;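 further: NT is the 2HG producing partner of a matched IDH1 knockdown line; potency means the concentration at half of the fitted maximal effect; 0% = DMSO-treated cells and -100% = media-only wells without cells; nearly all actives have a fitted effect of over 55% in size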
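Compounds were tested in concentration-response format on HT-1080-NT cells for 48 hours at 37 degrees C. Cell viability came from CellTiter-Glo luminescence; curves were classified by r2, response magnitude and activity.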
IL-1B inflam inh: blocks inflammasome-driven IL-1 beta release; THP-1 LPS/ATP IL-1B secretion, AlphaLISA, 16 h; stronger effect = lower value; activity change, % at 57.5 µM; 4.7% of 360,000 active; in the data active means activity change below about -50%; inconclusive means mostly about -30% to -49%
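Secreted IL-1B measured by AlphaLISA bead assay after 16 h compound exposure of THP-1 cells; compounds (final up to 57.5 uM) added 1 h before LPS (250 ng/mL) and ATP (1.25 mM) stimulation; lower signal means less secretion.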
An asterisk follows results filed as active; ? = inconclusive; . = no result shown; [ ] = another dose, or the depositor's remark. Rows were chosen to be rich in hits. Some 19% of all compounds tested hit in one or more screens of this group. Unless noted, the call rests on the fitted dose curve; in most records, active means well fitted curve in the direction sought with a large enough effect; inconclusive means small, poorly fitted or top-dose-only effect, or another doubt; inactive means no such curve, though single readings can be large; an effect the other way counts as inactive or inconclusive. Unless noted, on the % scale 0 is the no-effect control and ±100 the full control effect.

SMILES	TDP1 cell noCPT	HT1080 IDH1KD tx	TDP1 cell CPT	HT1080NT lethal	IL-1B inflam inh
CCCSc1nnc(-c2c[nH]c3ccccc23)n1C	?	5%	?	?	0
COc1ccc(CC(=O)Nc2nc(-c3cc(OC)ccc3OC)cs2)cc1	?	-10%	?	-19%	-88*
COc1ccc(S(=O)(=O)N2CCCCC2c2cc(C(=O)NCc3cccnc3)no2)cc1 (centres undefined)	?	1%	29µM*	17%	8
COc1ccc(OCC(=O)Nc2ccc(OC)c(S(=O)(=O)N3CCCCC3)c2)cc1	12µM*	?	15µM*	-18%	2
COc1ccc(NC(=O)CSc2nc3ccccc3nc2N2CCCC2)cc1Cl	?	2%	?	5%	-28
COCCn1c(C)cc(C(=O)COc2nc3ccccc3nc2C)c1C	15µM*	-29%	16µM*	-12%	-18
Cc1ccccc1NC(=O)Nc1ccccc1C(N)=O	?	-1%	10µM*	0%	-10
COc1ccc(NC(=O)Cn2c(=O)n(Cc3ccco3)c(=O)c3oc4ccccc4c32)cc1Cl	-29%	.	-18%	.	.
CCN(Cc1ccccc1)S(=O)(=O)c1cc2[nH]c(=O)c(=O)[nH]c2cc1C	-29%	-8%	-21%	2%	37
COc1ccccc1NS(=O)(=O)c1ccc(-c2cnc(C3CC3)o2)cc1	0.92µM*	0.73µM*	0.73µM*	?	26
CCn1c(=O)c(C(=O)Nc2ncccc2C)c(O)c2ccccc21	2.6µM*	-30%	2.3µM*	-8%	7
C=C(C)COc1ccc2c(C)c(CC(=O)N3C[C@H]4C[C@@H](C3)c3cccc(=O)n3C4)c(=O)oc2c1C	18µM*	10%	15µM*	11%	-8
CC(C)c1ccc(OCC(=O)NCC(c2ccc(Cl)cc2)N2CCOCC2)cc1 (centres undefined)	18µM*	.	?	.	.
CNC(=S)N1N=C(c2ccc(C)cc2)CC1c1cc(OC)ccc1OC (centres undefined)	9.2µM*	21µM*	?	?	0
O=C(CCCn1c(=O)c2sccc2n(Cc2c(F)cccc2Cl)c1=O)NCc1ccccc1	16µM*	.	?	.	.
Cc1ccc(C(=O)N/C(=C\c2ccc(-c3ccccc3[N+](=O)[O-])o2)C(=O)NCCCN(C)C)cc1	5.8µM*	-20%	5.2µM*	-5%	5
COc1ccc2[nH]c3c(C)c4ccncc4c(C)c3c2c1	0.92µM*	18µM*	0.26µM*	23µM*	-100*
COc1cccc(N=Cc2nc(-c3ccccc3)oc2OC(C)=O)c1	-30%	13%	6%	15%	-17
Cc1cccc(NS(=O)(=O)c2cc(C(=O)OC(C)C(=O)NCc3ccc4c(c3)OCO4)ccc2C)c1 (centres undefined)	16µM*	-15%	18µM*	-11%	0
CC(C)(C)NC(=O)C[C@H]1C[C@H](C(=O)N2CCOCC2)[C@@]2(C)c3[nH]c4ccc(Cl)cc4c3CCN2C1=O	-28%	1%	-10%	0%	-5
COc1cccc(CNC(=O)CNS(=O)(=O)c2ccc(Br)s2)c1	-3%	-3%	1%	2%	-53*
Cc1ccc(-n2c(=O)c3oc4ccccc4c3n(Cc3cccc(F)c3)c2=O)cc1C	?	.	26µM*	.	.
Cc1ccc(C(=O)N(CN2CCCC2=O)c2ccccc2)cc1C	?	-1%	?	-10%	21
CCOc1ccc(/C=N/NC(=O)COc2ccccc2-c2ccccc2)cc1	?	?	18µM*	?	-4
COc1ccccc1C(OC(=O)c1cccs1)C(=O)NCC1CCCO1 (centres undefined)	-16%	-8%	-8%	1%	6
SMILES	TDP1 cell noCPT	HT1080 IDH1KD tx	TDP1 cell CPT	HT1080NT lethal	IL-1B inflam inh
COc1cccc(N2CCN(C(=O)CC(C)(C)CC3=NS(=O)(=O)c4ccccc4N3)CC2)c1	4.6µM*	-12%	15µM*	-14%	1
O=C(NCc1ccccn1)c1ccc2c(=O)n(CCc3ccccc3)c(=O)[nH]c2c1	?	-10%	21µM*	21%	0
O=C(Nc1cccc(C(F)(F)F)c1)c1csc(COCCO)n1	-17%	14%	-7%	20%	0
O=S(=O)(Nc1cccc(-n2cnnn2)c1)c1ccccc1F	0%	2%	4%	2%	1
COc1ccc(-c2nc3scc(CCNC(=O)Cc4ccc(F)cc4)n3n2)cc1	26µM*	.	?	.	.
CCN(C(=O)CSc1nc2ccccc2n1Cc1ccc(C(=O)OC)cc1)c1ccccc1	13µM*	.	21µM*	.	.
C[n+]1ccc(/C=C/c2cc[n+](C)c3ccccc23)c2ccccc21	0.079µM*	.	0.1µM*	.	.
COc1ccc2[nH]c(C)cc(=O)c2c1	?	13%	-25%	12%	18
O=C(CCNc1ccc(F)cc1)c1cccc([N+](=O)[O-])c1	23µM*	?	16µM*	?	-16
Cc1c(C(=O)O)cccc1-c1ccc(/C=N/Nc2ccc(Br)cc2)o1	-25%	?	-4%	-23%	5
CCCc1cc(=O)[nH]c(SCC(=O)NCCN2C(=O)CSC2=O)n1	5%	15%	1%	-3%	7
CN(C)c1ccc(-c2cccc3nccn23)cc1	15µM*	?	?	-25%	31
Cc1cc(C)c(C)c(S(=O)(=O)N2CCN(C(=O)c3cc(=O)[nH]c4ccccc34)CC2)c1C	13µM*	?	?	?	0
COc1ccccc1C1C(C(N)=O)=C(C)Nc2nc(SCc3ccccc3F)nn21 (centres undefined)	-16%	.	?	.	.
C[C@@H]1O[C@@H](OC[C@H]2O[C@@H](Oc3c(-c4ccc(OCCO)c(OCCO)c4)oc4cc(OCCO)cc(O)c4c3=O)[C@H](O)[C@@H](O)[C@@H]2O)[C@H](O)[C@H](O)[C@H]1O	0%	.	-25%	.	.
